# According to PMC5540273 (PLoS ONE, 2017):
# Experiments:
# Conditions in all cases: concentration: 1 μM, replicates: in singlicate; n = 1
# BLK = tested on: BLK
# BMPR1A = tested on: BMPR1A
# BMPR1B = tested on: BMPR1B
# BMPR2 = tested on: BMPR2
# BMX = tested on: BMX
# BRAF = tested on: BRAF
# BRK = tested on: T1, BRK
# T1 construct: gene PTK6
# BRSK1 = tested on: BRSK1
# BRSK2 = tested on: BRSK2
# BTK = tested on: BTK
# BUB1 = tested on: BUB1
# CAMK1B = tested on: CAMK1B
# CAMK1D = tested on: CAMK1D
# CAMK1G = tested on: CAMK1G
# CAMK1 = tested on: CAMK1
# CAMK2A = tested on: CAMK2A
# CAMK2B = tested on: CAMK2B
# CAMK2D = tested on: CAMK2D
# CAMK2G = tested on: CAMK2G
# CAMK4 = tested on: CAMK4
# 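Further: KINOMEscan kinase panel screen.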
Compound,%Inh (BLK) [%],%Inh (BMPR1A) [%],%Inh (BMPR1B) [%],%Inh (BMPR2) [%],%Inh (BMX) [%],%Inh (BRAF) [%],%Inh (BRK) [%],%Inh (BRSK1) [%],%Inh (BRSK2) [%],%Inh (BTK) [%],%Inh (BUB1) [%],%Inh (CAMK1B) [%],%Inh (CAMK1D) [%],%Inh (CAMK1G) [%],%Inh (CAMK1) [%],%Inh (CAMK2A) [%],%Inh (CAMK2B) [%],%Inh (CAMK2D) [%],%Inh (CAMK2G) [%],%Inh (CAMK4) [%]
Fc1ccc(-c2nn3c(OCC(F)(F)F)cccc3c2-c2ccncc2)cc1 [GW514784],43,0,0,1,2,44,1,0,0,31,99,0,7,0,0,0,0,0,22,0
Cl.Oc1cccc(Nc2ccnc3cc(-c4ccncc4)ccc23)c1 [GW494601],99.1,84,99.9,30,28,76,90,14,4,46,81,5,5,0,35,0,0,6,29,0
COC(=O)Nc1nc2cc(Oc3ccc(NC(=O)Nc4cc(F)ccc4F)cc3)ccc2[nH]1.Cl [GW701424],25,0,0,24,9,53,0,0,0,6,77,27,20,7,4,0,0,20,11,0
CCn1cnc2c(N)ncnc21 [GW345098],12,24,15,35,41,0,8,5,0,0,3,0,10,0,9,6,8,0,0,1
Cc1c2ccc(N(C)c3ccnc(Nc4cccc(S(N)(=O)=O)c4)n3)cc2nn1Cc1ccccc1.Cl.Cl [GW787226],82,3,0,1,6,95.8,89,0,0,0,0,0,0,11,2,0,0,0,0,16
COc1cc2c(cc1OCCN1CCN(C)CC1)ncc1c3ccc(C#N)cc3[nH]c21,4,0,0,0,0,0,23,4,0,0,100,19,44,16,0,93.5,70,92.6,86,0
COc1ccc(Nc2ncc(C#N)c(Nc3ccccc3C(N)=O)n2)cc1N1CCN(C)CC1.Cl [GSK1558669],99.8,0,80,92,75,98.6,99.7,90.9,88,97.2,87,100,99.1,83,95.6,92.5,78,83,86,0
CCc1ccnc(/C=C/c2n[nH]c3cc(Sc4ccccc4C(=O)NC)ccc23)c1,17,0,0,17,0,4,0,27,17,0,49,8,0,2,0,4,0,9,18,0
O=c1cc(N2CCOCC2)nc2n(Cc3cccc(C(F)(F)F)c3)ccn12 [GSK2297543],16,0,0,0,20,0,2,0,7,0,13,36,6,0,4,0,0,0,4,0
O=C(NCCCN1CCOCC1)c1cccc(Nc2nccc(Nc3ccc(Oc4ccccc4)cc3)n2)c1 [GW663929],95.4,0,0,15,54,0,69,6,0,51,28,37,33,0,55,3,6,2,0,0
O=c1cc(N2CCOCC2)nc2n(Cc3cccc4ccccc34)ccn12 [GSK2333389],21,0,0,0,7,9,0,1,0,0,32,4,15,0,0,0,0,0,0,0
